This is one part of a sample in which hits are shown more often than they occur.
Pf Dd2 inh: qHTS Primary assay for Inhibitors of Plasmodium falciparum Dd2 growth in vitro. P. falciparum Dd2 growth, SYBR Green, 72 h. Potency, µM (series often up to 28.9 µM), inactives show at the top dose activity, negative = inhibition, actives largely listed as inhibitors. 4.3% of 120,000 active. AID 1347417, 2020; active = well fitted inhibition curve with a large enough effect;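 also: plate controls were DMSO vehicle for no effect and reference drug for full effect; nearly all actives have a fitted effect of over 65% in size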
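Readout: SYBR Green fluorescence, 485 nm excitation, 535 nm emission, after ~16 h lysis at 37C. Before that, Dd2-infected red cells (2.5% hematocrit) grew 72 h with compound, 29 uM top final concentration.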
The depositor's hits bear a star; i = inactive; [ ] = another dose, or the depositor's remark. Potency is read from the fitted curve at half-maximal effect.

SMILES | Pf Dd2 inh
Cn1cc(S(=O)(=O)c2cccc(Cl)c2)c(=O)c2cc(F)c(N3CCCCC3)cc21 | 5%
O=C1[C@@H]2C[C@@H](CN2C(=O)C2CCOCC2)Oc2ccccc2N1Cc1ccccc1 | 9%[44.1 µM]
COC[C@H]1CCCN1Cc1cn(-c2ccccc2)nc1-c1ccc(OC)cc1F | 10µM*
NC(=O)CNC(=O)C1=C[C@@H](NC(=O)c2ccc(F)c(Cl)c2)[C@@H](O)[C@H](O)C1 | 58%[44.1 µM]
CCOc1ccc(CN2CCC(CO)(Cc3ccccc3Cl)CC2)cc1 | -20%
COCCCNC(=O)[C@H]1CN(Cc2ccccc2)C[C@H]1C(=O)O | -7%
OCC1(CC2CC2)CCCN(Cc2cccc(OCc3ccccn3)c2)C1 (stereo not given) | 5.6µM*
Cn1cnnc1CC1CCCNC1 (stereo not given) | 16%
COc1cc2c(C(=O)N3CCN(c4ccc(C)cc4)C(C)C3)cn(CC(C)C)c(=O)c2cc1OC (stereo not given) | 8.9µM*
COC(=O)c1ccc(Cn2nnc3c(=O)[nH]c(C4CCCN(S(=O)(=O)c5ccccc5)C4)nc32)cc1 (stereo not given) | -22%
COCc1cn([C@H]2CO[C@H]3[C@@H]2OC[C@@H]3N)nn1 | 6%[44.1 µM]
CCCNC(=O)Cc1csc2nc(C)c(-c3cc(C)n(-c4cccc(C)c4C)n3)c(=O)n12 | i
Cc1ccc(CN2CCc3nc(Nc4ccc5c(c4)OCCO5)ncc3C2)cc1 | 9%
Cc1ccc(NC(=O)N2CCCC(c3noc(COc4ccccc4F)n3)C2)c(C)c1 (stereo not given) | -15%
CN(CCc1nc2ccccc2[nH]1)C(=O)C1COc2ccccc2C1 (stereo not given) | -19%
Cc1nc(CN2C(=O)OC3(CCN(Cc4c[nH]c5ccccc45)CC3)C2(C)c2ccccc2)cs1 (stereo not given) | -1%
CN1C[C@@H](NC(=O)c2cccnc2)C[C@H]1c1nc(-c2cccnc2)no1 | 2%[44.1 µM]
Cc1cccc(CNC(=O)c2c(OCC(C)C)cc(=O)n3c2CCCCC3)c1 | -4%
CCn1c2c(c(=O)n3ncc(C(=O)N4CCN(c5ccc(C(C)=O)cc5)CC4)c13)CN(Cc1ccc(OC)cc1)CC2 | 10µM*
Cc1noc(C)c1CC(=O)NCC1CCN(c2cc(-c3ccccc3)[nH]n2)CC1 | i
O=C(NCCc1ccccc1)c1ccc(Cn2c(SCc3cccc(F)c3)nc3cccnc32)cc1 | 13µM*
O=C(NCc1ccccc1)NC[C@H]1Cn2c(-c3ccc(Cl)cc3)cnc2CO1 | 2.8µM*
COc1ccccc1C(=O)NC1CCN(c2cc(-c3ccc(Cl)cc3)[nH]n2)CC1 | i
N#Cc1ccccc1CN1CCNc2nc(CNCc3ccc4c(c3)OCO4)n(Cc3ccccc3)c2C1=O | 6.3µM*
Cc1ccc(CNC(=O)c2ccc3c(c2)N(Cc2ccccc2F)C(=O)c2ccccc2S3(=O)=O)cc1 | i
SMILES | Pf Dd2 inh
Cc1ccc(C(=O)NC2CCN(c3cc(-c4cccs4)[nH]n3)C2)cc1F (stereo not given) | i
O=C(NC1CCN(C(=O)N2CC3CC(C2)[C@H]2CCCC(=O)N2C3)CC1)c1n[nH]c2ccccc12 (stereo not given in full) | i
c1ccc(-c2nc(-c3ccncc3)no2)c(OC2CCNC2)c1 (stereo not given) | 13µM*
O=C1COc2ccc(Nc3cccc(F)c3)nc2CN1CCOc1ccccc1 | -2%[44.1 µM]
COCC1CN(C(C)=O)CC12CCN(C(=O)c1cccc(C)c1)CC2 (stereo not given) | 68%
CCOc1ccc(C2NC(=O)N(CC(=O)N3CCC(C)CC3)C3=C2C(=O)OC3)cc1 (stereo not given) | i
Cc1ncsc1CN1CCCCCCNC(=O)CC1c1ccccc1 (stereo not given) | i
Brc1csc(CN2CCc3nc(Nc4ccccc4)ncc3C2)c1 | 10µM*
CN1C(=O)CS(=O)(=O)C12CCN(C(=O)c1cc(F)cc(F)c1)CC2 | 3%
Cc1c(Cl)cccc1NC(=O)C(C)n1c(=O)cc(-c2ccccc2)c2c(C)nn(C)c21 (stereo not given) | i
O=C1CCN(S(=O)(=O)c2ccc3c(c2)CCC3)CCCC(CO)CCN1 (stereo not given) | -21%
O=C(COc1ccccc1)NC1CCCc2c1[nH]c1ccccc21 (stereo not given) | i
COc1cccc(N2C(=O)NC(=NC3CCCCC3)C23CCCN(Cc2ccc(F)cc2)C3)c1 (stereo not given) | 13µM*
CCn1ncc(N2CCCC(CC(=O)NCc3ccc(C)c(C)c3)C2)cc1=O (stereo not given) | i
O=S(=O)(NC[C@H]1O[C@H](Cc2cc(CN3CCOCC3)on2)CC[C@@H]1O)c1ccccc1 | 13%
CCCCN(C)CCCNC(=O)C1CCN(c2nc3ccc(CC)cc3s2)CC1 | 11µM*
Cc1ccccc1-c1cc(O)c2c(c1)CN(Cc1ccoc1)CCO2 | 11µM*
Cn1cc(-c2ccc(O)c(F)c2)c2nc(CN3CCOCC3)cn2c1=O | -16%[44.1 µM]
CNC(=O)c1cn2c(n1)CN([S+](=O)([O-])c1cccc(C(F)(F)F)c1)CC2 | -21%
Cc1cn2nnc(C(=O)NCCCc3ccccc3)c2c(=O)[nH]1 | -26%
O=C(Nc1ccccc1)N1CCC(Oc2ccccc2-c2nc(-c3ccccc3)no2)C1 (stereo not given) | -5%
CC(C)c1nc2c(c(-c3ccc(Cl)cc3)n1)CCN(CC1CC1)CC2 | -18%
Cc1ccc(C(=O)NCCn2cccc2-c2nc(-c3ccc4c(c3)OCO4)no2)cc1C | -30%
CCN1c2cc(C(=O)NCc3ccccc3)ccc2C(=O)N2CCCCC21 (stereo not given) | -4%
CNC(=O)[C@@H]1CNC[C@H]1c1nc(C)no1 | -1%
SMILES | Pf Dd2 inh
COc1ccc(CCNC(=O)c2c(C)noc2-c2cccs2)cc1 | i
Cc1ccc(Cl)cc1N1CCN(CCCNC(=O)c2ccc3nc(N4CCCCC4)sc3c2)CC1 | i
CCC(=O)N1CCc2cc(Br)cc(S(=O)(=O)CCC(=O)Nc3cccc(C)c3C)c21 | -2%
O=C(Cc1ccccc1Cl)N1CCC[C@H]1c1nc(-c2ccccc2)no1 | -17%
COc1ccc(NC(=O)Cn2cc(C(=O)c3ccccc3)c(=O)c3cc(OC)ccc32)c(OC)c1 | 3%
CNC(=O)c1noc([C@@H]2CC(F)(F)CN2Cc2cc(C)nn2C)n1 | i
CC(C)(C)c1ccc(-c2cc(C[C@H]3CNCC[C@H]3CC(=O)Nc3ccccc3)no2)cc1 | -25%[44.1 µM]
O=S(=O)(Cc1ccccc1)NC[C@H]1Cn2c(-c3ccc(Cl)cc3)cnc2CO1 | -7%[44.1 µM]
COc1ccc(C(=O)NCC(c2ccc(N(C)C)cc2)N2CCOCC2)cc1 (stereo not given) | 46%
CN1CCC(OC2CCN(C(=O)C(C)(C)C)CC2)CC1 | 4%
CCOc1ccc(Nc2nc(C)c(NC(=O)c3cccc(OC)c3)c(Nc3ccc(OCC)cc3)n2)cc1 | -11%
CCNC(=O)O[C@@H]1CO[C@H]2[C@@H]1OC[C@@H]2n1cc(C(=O)OC)nn1 | 21%[44.1 µM]

Source: PubChem (National Center for Advancing Translational Sciences (NCATS))
